Data reported in the supplement of paper PMC11732987, “Enantioselective OTUD7B fragment discovery through chemoproteomics screening and high-throughput optimisation” (Communications Chemistry, 2025).

Tests used:
Experiment in all cases: log2 ratio of Biotin-Ahx-Ub-VS probe labelling (fragment/DMSO); higher = less target engagement (more negative = stronger competition), active = hit call of the paper (q ≤ 0.05, log2 ratio ≤ -1)
Conditions in all cases: compound concentration: 200 uM; treatment time: 3 h
USP19 = molecular target: T1, USP19 (UniProt O94966)
T1 sequence (whole entry): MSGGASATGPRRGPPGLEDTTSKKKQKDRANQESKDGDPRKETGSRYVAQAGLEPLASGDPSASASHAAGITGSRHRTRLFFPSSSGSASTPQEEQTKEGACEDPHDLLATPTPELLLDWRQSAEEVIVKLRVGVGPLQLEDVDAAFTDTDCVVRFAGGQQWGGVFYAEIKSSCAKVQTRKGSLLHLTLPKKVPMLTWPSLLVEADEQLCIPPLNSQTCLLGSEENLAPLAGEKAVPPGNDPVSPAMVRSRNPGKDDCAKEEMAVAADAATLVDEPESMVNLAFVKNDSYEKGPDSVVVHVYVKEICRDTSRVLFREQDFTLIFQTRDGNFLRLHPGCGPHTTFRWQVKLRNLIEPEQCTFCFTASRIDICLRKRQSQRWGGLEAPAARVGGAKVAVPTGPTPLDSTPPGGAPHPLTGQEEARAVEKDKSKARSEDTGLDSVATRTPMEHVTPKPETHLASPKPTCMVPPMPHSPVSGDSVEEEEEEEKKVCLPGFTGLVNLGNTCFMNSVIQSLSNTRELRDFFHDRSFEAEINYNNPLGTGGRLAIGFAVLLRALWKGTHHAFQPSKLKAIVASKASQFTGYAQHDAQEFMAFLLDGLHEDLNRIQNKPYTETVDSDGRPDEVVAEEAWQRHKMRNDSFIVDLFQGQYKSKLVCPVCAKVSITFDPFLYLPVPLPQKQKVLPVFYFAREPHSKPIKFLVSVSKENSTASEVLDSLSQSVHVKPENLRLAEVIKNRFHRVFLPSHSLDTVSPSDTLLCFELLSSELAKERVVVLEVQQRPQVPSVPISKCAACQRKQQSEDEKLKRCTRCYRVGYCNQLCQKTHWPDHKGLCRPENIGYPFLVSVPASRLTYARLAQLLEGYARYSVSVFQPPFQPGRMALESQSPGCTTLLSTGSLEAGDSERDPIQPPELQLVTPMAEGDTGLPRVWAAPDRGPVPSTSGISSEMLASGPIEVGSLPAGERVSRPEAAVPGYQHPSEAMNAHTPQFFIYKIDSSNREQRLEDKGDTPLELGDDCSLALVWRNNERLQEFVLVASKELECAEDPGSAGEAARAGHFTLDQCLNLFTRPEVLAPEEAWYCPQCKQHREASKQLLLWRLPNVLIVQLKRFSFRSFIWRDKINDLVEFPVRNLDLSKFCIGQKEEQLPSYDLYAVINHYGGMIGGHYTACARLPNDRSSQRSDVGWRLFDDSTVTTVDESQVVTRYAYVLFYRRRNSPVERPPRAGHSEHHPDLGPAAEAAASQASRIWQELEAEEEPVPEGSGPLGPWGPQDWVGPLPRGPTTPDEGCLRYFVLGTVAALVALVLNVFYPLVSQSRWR
In short: (§1)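 Average log2 ratios of fragment over vehicle were obtained by unpaired t-test from global-median-normalised Spectronaut label-free quantities. Proteins with ≥2 unique peptides were included. HEK293T lysate (495 µg per sample) was treated in triplicate with fragment at 200 µM or vehicle for 3 h, then with Biotin-Ahx-Ub-VS at 0.5 µM final for 1 h, and labelled DUBs were NeutrAvidin-enriched and run by diaPASEF LC-MS/MS.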

USP22 = molecular target: T2, USP22 (UniProt Q9UPT9)
T2 sequence (whole entry): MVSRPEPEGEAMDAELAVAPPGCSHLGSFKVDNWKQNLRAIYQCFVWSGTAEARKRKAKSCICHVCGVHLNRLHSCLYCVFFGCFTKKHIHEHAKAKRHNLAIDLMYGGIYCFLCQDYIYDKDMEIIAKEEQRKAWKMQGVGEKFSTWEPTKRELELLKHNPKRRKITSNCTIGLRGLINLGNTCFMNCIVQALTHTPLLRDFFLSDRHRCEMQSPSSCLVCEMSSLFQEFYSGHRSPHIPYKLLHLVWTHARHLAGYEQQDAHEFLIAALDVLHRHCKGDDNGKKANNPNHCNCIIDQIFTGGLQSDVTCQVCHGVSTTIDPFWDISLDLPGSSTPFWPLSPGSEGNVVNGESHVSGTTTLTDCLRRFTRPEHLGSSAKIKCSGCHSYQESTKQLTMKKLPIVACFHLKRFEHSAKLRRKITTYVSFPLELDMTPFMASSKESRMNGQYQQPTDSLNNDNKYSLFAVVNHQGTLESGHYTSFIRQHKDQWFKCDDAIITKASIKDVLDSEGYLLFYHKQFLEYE
In short: as §1

USP24 = USP24 (UniProt Q9UPU5)
In short: as §1

USP25 = molecular target: T3, USP25 (UniProt Q9UHP3)
T3 sequence (whole entry): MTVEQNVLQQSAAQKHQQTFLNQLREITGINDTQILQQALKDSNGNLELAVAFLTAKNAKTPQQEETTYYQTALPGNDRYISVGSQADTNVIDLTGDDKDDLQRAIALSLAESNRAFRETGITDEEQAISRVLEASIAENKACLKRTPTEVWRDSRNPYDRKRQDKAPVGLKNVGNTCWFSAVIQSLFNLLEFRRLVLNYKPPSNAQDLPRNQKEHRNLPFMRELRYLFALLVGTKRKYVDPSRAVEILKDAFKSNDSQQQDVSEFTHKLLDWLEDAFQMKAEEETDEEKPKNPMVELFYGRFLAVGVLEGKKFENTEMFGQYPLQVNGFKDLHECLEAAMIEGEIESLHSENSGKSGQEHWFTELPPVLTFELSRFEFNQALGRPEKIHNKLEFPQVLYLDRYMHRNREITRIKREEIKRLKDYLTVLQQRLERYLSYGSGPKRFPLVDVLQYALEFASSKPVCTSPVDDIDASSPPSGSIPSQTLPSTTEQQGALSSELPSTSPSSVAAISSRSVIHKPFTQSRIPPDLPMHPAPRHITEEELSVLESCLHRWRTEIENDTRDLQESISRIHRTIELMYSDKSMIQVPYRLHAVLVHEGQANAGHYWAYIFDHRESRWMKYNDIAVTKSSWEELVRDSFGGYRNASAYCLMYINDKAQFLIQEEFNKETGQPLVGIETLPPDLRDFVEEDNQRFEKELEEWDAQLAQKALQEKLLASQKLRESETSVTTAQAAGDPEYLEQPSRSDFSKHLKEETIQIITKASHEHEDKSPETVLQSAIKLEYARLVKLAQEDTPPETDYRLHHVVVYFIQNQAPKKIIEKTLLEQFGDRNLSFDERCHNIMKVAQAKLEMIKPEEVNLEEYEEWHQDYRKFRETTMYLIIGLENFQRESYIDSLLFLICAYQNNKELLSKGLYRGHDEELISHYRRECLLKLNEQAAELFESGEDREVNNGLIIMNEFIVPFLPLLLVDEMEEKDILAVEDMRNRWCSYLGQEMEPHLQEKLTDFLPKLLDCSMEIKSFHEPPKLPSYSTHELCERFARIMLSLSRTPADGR
In short: as §1

USP28 = molecular target: T4, USP28 (UniProt Q96RU2)
T4 sequence (whole entry): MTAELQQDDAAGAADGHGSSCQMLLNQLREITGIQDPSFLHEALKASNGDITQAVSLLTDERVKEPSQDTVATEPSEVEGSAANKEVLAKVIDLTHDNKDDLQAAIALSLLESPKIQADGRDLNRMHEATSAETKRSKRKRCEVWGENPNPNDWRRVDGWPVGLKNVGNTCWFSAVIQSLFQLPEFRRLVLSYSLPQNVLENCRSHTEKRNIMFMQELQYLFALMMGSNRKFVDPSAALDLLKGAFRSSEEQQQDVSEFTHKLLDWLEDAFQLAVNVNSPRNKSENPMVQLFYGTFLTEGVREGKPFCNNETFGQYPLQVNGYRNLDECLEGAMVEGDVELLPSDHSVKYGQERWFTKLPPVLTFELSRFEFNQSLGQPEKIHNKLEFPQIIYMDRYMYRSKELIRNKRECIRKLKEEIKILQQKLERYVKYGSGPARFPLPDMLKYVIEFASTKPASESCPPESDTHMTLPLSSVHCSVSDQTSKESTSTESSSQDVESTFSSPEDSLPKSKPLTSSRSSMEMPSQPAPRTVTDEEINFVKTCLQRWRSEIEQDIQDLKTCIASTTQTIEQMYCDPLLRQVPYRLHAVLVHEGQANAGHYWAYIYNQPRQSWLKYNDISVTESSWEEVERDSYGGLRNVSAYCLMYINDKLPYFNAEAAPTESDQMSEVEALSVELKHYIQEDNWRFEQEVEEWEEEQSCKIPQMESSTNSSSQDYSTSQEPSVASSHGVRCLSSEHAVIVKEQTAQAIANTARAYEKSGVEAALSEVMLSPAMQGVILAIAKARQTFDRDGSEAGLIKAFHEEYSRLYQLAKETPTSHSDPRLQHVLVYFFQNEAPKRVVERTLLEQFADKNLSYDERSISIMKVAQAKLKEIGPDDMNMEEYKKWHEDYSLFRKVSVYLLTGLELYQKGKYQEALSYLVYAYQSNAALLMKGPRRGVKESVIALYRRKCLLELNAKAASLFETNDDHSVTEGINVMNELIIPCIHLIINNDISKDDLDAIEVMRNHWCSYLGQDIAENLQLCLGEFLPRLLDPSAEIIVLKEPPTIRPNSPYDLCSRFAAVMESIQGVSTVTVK
In short: as §1

Measured: log2 ratio of Biotin-Ahx-Ub-VS probe labelling

Sequence of USP24 (Q9UPU5 whole entry): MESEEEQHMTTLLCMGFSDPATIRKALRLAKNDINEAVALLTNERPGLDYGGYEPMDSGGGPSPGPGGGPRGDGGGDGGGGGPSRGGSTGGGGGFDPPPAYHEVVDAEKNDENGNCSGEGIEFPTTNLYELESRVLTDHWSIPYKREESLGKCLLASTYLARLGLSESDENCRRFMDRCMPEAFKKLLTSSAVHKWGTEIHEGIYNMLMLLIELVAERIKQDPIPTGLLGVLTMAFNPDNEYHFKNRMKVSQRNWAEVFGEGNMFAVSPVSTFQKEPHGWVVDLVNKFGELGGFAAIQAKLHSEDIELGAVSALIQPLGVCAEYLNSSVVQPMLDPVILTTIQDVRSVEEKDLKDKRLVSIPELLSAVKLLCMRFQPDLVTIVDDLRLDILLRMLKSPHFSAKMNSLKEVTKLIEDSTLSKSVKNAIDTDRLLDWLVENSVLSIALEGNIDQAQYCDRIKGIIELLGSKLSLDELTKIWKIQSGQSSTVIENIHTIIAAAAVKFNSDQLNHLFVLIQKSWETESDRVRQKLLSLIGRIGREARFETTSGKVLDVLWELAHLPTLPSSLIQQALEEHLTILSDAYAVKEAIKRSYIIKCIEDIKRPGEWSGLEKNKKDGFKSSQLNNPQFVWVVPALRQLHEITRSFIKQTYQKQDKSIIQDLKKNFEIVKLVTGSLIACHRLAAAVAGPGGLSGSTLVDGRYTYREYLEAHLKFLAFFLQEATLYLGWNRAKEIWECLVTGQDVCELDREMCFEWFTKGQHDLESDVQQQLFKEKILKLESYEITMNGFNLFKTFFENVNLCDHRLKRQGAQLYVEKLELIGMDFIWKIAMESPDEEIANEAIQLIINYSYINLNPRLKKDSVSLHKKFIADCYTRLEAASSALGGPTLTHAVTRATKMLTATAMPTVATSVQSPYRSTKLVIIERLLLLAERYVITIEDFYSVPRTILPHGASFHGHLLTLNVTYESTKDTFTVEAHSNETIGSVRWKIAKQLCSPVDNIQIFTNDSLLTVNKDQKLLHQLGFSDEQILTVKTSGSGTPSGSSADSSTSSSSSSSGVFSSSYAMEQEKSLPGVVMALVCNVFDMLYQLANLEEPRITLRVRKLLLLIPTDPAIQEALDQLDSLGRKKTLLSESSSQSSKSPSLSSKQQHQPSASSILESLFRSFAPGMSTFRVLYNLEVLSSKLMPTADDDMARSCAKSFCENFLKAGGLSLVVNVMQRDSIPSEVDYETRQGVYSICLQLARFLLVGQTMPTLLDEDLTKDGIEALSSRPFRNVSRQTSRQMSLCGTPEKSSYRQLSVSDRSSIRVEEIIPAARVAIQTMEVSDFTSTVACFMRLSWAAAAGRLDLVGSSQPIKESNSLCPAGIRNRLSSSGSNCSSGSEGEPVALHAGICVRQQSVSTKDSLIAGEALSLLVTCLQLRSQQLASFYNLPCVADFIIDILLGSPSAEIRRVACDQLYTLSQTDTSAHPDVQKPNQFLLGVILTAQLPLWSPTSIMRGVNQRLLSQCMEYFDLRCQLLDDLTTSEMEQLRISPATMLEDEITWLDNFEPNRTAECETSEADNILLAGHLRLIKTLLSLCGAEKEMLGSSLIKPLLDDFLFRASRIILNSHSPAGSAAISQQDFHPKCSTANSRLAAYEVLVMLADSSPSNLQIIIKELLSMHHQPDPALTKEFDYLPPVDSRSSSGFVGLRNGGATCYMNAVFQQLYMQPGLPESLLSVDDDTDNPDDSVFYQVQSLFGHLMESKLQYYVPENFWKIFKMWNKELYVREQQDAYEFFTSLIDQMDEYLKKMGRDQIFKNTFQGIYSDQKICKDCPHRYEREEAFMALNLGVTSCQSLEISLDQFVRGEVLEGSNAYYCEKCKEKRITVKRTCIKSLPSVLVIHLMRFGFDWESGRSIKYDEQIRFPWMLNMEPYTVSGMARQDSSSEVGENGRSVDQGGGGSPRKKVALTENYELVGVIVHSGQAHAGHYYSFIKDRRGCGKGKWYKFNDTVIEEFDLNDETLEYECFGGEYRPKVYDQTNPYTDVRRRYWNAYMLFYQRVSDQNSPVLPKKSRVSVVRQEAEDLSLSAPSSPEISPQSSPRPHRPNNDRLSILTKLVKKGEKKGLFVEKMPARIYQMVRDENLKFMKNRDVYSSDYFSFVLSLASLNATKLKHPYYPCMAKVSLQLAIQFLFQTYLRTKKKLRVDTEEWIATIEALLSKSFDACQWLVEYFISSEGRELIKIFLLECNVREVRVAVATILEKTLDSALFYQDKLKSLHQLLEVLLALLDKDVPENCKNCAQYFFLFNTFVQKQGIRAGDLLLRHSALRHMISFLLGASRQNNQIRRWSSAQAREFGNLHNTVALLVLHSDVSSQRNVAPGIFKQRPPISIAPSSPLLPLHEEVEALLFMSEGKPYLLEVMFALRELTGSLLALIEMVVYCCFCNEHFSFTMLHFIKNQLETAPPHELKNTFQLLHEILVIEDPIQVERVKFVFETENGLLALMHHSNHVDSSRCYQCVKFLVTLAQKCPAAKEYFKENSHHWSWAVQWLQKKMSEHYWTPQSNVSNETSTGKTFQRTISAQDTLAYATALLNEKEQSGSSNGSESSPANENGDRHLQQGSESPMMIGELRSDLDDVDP

O=C(CCl)NC1(c2ccc3c(c2)OCCO3)CCCC1
inactive: USP19 -0.103 | USP22 0.0133 | USP24 -0.451 | USP25 -0.337 | USP28 -0.402
